Rows were chosen to be rich in hits. Some 12% of all compounds tested hit in one or more screens of this group.
Gal4-VP16 FLuc: Gal4-VP16 reporter inhibition counter-screen | Drosophila S2 Gal4-VP16 UAS-luciferase, luminescence, 20 h | Potency, µM (series often up to 53.6 µM), for inactives: at the highest dose activity, negative = inhibition, most hits filed as inhibitors | 3.5% of 310,000 active;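 note: Gal4-VP16 expression switched on by copper sulfate through the metallothionein promoter; nearly all actives have a fitted effect of over 50% in size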
ALDH1A1 block: ALDH1A1 (human) enzyme inhibition; P00352; Purified ALDH1A1, NADH fluorescence, propionaldehyde substrate; Potency, µM (titrated, usually from 75.3 µM), without a hit: at the top dose activity, negative = inhibition, most hits filed as inhibitors; 7.3% of 220,000 active; active = well fitted inhibition curve with a large enough effect, not every such curve was filed as active; inconclusive = small, poorly fitted or top-dose-only effect, or another doubt; inactive = no such curve, though single readings can be large or run the other way;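 note: plate controls were no enzyme wells and a reference inhibitor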
PLK1 PBD inh: blocks phosphopeptide binding to human PLK1 polo-box domain; Plk1 PBD binding of FITC phosphopeptide, fluorescence polarization; P53350; Potency, µM, for the others: max response, negative = inhibition, actives largely listed as inhibitors; AID 720504; 2.8% of 360,000 active; note: series mostly up to about 57 µM; nearly all actives have a fitted effect of over 65% in size
Sfp PPTase inh: blocks B. subtilis Sfp PPTase activity. Q9F4F7. AID 1490. 3.5% of 310,000 active. Biochemical Sfp PPTase activity, qHTS. Potency, µM, for the others: largest response in the series, negative = inhibition, most hits filed as inhibitors;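 note: the enzyme is Sfp with the accession as filed and its product quenches rhodamine fluorescence; 0% = enzyme reaction without inhibitor and -100% = no enzyme wells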
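Buffer: 50 mM Hepes-Na pH 7.6, 10 mM MgCl2, 0.01% Nonidet P-40, 0.01% BSA. Enzyme 15 nM, pre-exposed to compound 15 min; substrates then added and fluorescence change tracked over 30 min.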
RORgamma inh: blocks mouse ROR gamma transcriptional activity; P51450; Drosophila S2 Gal4-RORgamma UAS-luciferase reporter, 20 h; Potency, µM (doses to about 53.6 µM), inactives show at the top dose activity change, negative = inhibition, most hits filed as inhibitors; 5.4% of 310,000 active; note: nearly all actives have a fitted effect of over 60% in size
Target sequence (P51450 whole entry, looked up, the tested form may be a part): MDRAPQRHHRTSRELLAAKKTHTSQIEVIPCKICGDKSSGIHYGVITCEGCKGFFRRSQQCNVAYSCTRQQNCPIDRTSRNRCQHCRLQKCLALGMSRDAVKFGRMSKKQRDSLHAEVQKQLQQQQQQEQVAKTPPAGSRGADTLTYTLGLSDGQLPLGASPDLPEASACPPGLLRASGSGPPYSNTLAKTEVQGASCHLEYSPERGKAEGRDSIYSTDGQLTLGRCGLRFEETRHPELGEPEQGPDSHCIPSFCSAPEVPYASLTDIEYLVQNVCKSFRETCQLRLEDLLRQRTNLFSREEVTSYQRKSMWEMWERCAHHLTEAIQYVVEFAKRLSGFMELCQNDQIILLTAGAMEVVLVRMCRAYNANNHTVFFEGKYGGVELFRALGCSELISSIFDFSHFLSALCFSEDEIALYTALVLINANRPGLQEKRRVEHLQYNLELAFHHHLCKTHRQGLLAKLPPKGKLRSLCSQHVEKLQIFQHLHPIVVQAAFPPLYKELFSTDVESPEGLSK
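Drosophila S2 cells stably expressing Gal4-DBD/mouse RORγ fusion under metallothionein promoter plus UAS-luciferase; compound 1 h, then 700 uM CuSO4 induction for 20 h at ambient temperature; inhibition read as reduced luminescence.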
Numbers without * were called inactive; ? = inconclusive; . = no result given; [ ] = dose if it differs, or a comment. Unless noted, calls come from the whole dose curve; as a rule, active = well fitted curve in the direction sought with a large enough effect; inconclusive = small, poorly fitted or top-dose-only effect, or another doubt; inactive = no such curve, though single readings can be large; an effect the other way counts as inactive or inconclusive. Unless noted, % is set by controls: 0 for no effect and ±100 for the full control effect; potency is the fitted concentration of half-maximal effect.

SMILES	Gal4-VP16 FLuc	ALDH1A1 block	PLK1 PBD inh	Sfp PPTase inh	RORgamma inh
CCC(C)c1ccc(NC(=S)NC2CCN(Cc3ccccc3)CC2)cc1 (centres undefined)	7.1µM*	7.1µM*	-27%	-4%	7.1µM*
CCc1cc(C(=O)c2ccc(OC)cc2)c(NC(=O)CN2CCCCC2)s1	-24%	.	3%	8%	7.1µM*
COc1ccc2[nH]cc(CCNc3ccnc(-c4ccc(C(=O)N(C)C)cc4)n3)c2c1	0%	11%	.	5%	9%
COc1cc(OC)cc(C(=O)OCC(=O)c2cc(C)n(CC3CCCO3)c2C)c1 (centres undefined)	.	.	-6%	.	.
N#Cc1ccccc1NC(=S)NC(=O)c1cccnc1	.	.	12µM*	50µM*	.
O=C(O)CO	-2%	.	.	-1%	1%
CN(C)c1ccc(-c2sc(Nc3ccccc3)n[n+]2-c2ccc(F)cc2)cc1	3%	.	13%	-10%	14µM*
CCOc1ccc(-n2c(N)c(C(=O)N3CCN(C)CC3)sc2=S)cc1	8%	-12%	-8%	14%	-7%
O=C(C1CC1)N1CCc2cc(Br)cc(S(=O)(=O)NCc3ccc4c(c3)OCO4)c21	-1%	10µM*	-4%	14%	16%
O=C(/C(=C/O)N=Nc1cccc(C(F)(F)F)c1)c1ccccc1	-5%	7.5µM*	-12%	-3%	-17%
Cc1ccc(NC(=O)C(OC(=O)c2ccc(O)cc2)c2ccccc2)cc1Cl (centres undefined)	-8%	?	-11%	27%	-26%
C[C@@H]1[C@H](C)CC[C@@]2(C(=O)O)CC[C@]3(C)C(=CC[C@H]4[C@@]5(C)CC[C@@H](O)C(C)(C)[C@@H]5CC[C@@]43C)[C@@H]12	.	13%[20.9 µM]	.	17%	.
CC(C)Nc1ncnc2c1ncn2[C@H]1CN(C2CCCC2)C[C@@H](CO)O1	.	.	-10%	.	.
Cc1c(NC(=S)N/N=C/c2cccc(O)c2)c(=O)n(-c2ccccc2)n1C	0%	-4%	-6%	?	-27%
COc1ccccc1NC(=O)CN1CCN(c2ccccc2F)CC1	-2%	12%	-16%	9%	-10%
CC1SC(=S)N(c2ccc(N(C)C)cc2)C1=O (centres undefined)	13µM*	.	?	-4%	11µM*
COc1ccccc1N1CCN(C(=O)CSc2nc3ccccc3o2)CC1	9%	8.9µM*	-9%	-21%	0%
COC1OC2COC(c3ccccc3)OC2C(O)C1O (centres undefined)	-1%	5%	.	-8%	?
NS(=O)(=O)c1ccc(CNC(=O)C2CCCN2C(=O)c2cccs2)cc1 (centres undefined)	.	.	-4%	.	.
COC[C@H]1O[C@@H](c2c(OC)cc(OC)cc2OC)[C@H](OC)[C@@H](OC)[C@@H]1OC	-14%	6%	.	-5%	8%
O=C(N/N=C/c1ccc(O)cc1O)NC12CC3CC(CC(C3)C1)C2	-7%	.	-13%	21%	10%
O=S(=O)(NCCc1ccccc1)c1ccc(Br)cc1	-3%	.	2%	-1%	33%
COc1ccc(OC)c(-n2c(-c3cc(-c4ccc(F)cc4)n[nH]3)n[nH]c2=S)c1	-17%	-9%	-13%	?	?
COC(=O)NC(/C(C(=O)OC)=C(\C)NCc1ccccc1)c1ccc(F)cc1 (centres undefined)	-10%[10 µM]	-16%[13.5 µM]	.	-13%	27%[10 µM]
CC(=O)Nc1ccccc1O	-1%	6%	-6%	13%	0%
SMILES	Gal4-VP16 FLuc	ALDH1A1 block	PLK1 PBD inh	Sfp PPTase inh	RORgamma inh
CCCSC1=C(C#N)C(c2cccs2)CC(=O)N1 (centres undefined)	-16%	.	24µM*	25µM*	-24%
NCC1O[C@@H](OC2C(N)CC(N)C(O)C2O[C@@H]2OC(CO)C(O)C2O)C(N)C(O)C1O (some centres undefined)	4%	6%	.	6%	19%
COc1ccc(NC(=S)NC(=O)c2ccccc2Cl)cc1	?	13µM*	27µM*	-13%	6.3µM*
COc1cc(/C=C\c2ccc(OC)cc2OC)cc(OC)c1	-15%	?	.	50µM*	?
CC1(C(=O)NS(=O)(=O)c2cccc(OC(F)F)c2)CCN1C(=O)c1ccco1 (centres undefined)	.	.	-7%	.	.
CC[C@H](C)[C@H](NC(=O)[C@H](CCCNC(=N)N)NC(=O)[C@@H]1CCCN1C(=O)[C@H](Cc1ccccc1)NC(=O)[C@H](Cc1cnc[nH]1)NC(=O)[C@H](CCCNC(=N)N)NC(=O)[C@@H](NC(=O)[C@H](C)NC(=O)[C@H](CCC(=O)O)NC(=O)[C@H](CC(N)=O)NC(=O)[C@@H](N)CCCCN)C(C)C)C(=O)N[C@@H](Cc1c[nH]c2ccccc12)C(=O)N[C@@H](CC(C)C)C(=O)O	3%	.	.	5%	0%
O=C(C1CC1c1ccccc1)N1CCN(c2cccc(Cl)c2)CC1 (centres undefined)	9%	20µM*	-7%	2%	19%
COc1ccccc1-n1c(CNC(=O)COc2ccccc2)n[nH]c1=S	-2%	2.2µM*	-3%	-27%	-12%
Cc1cc(C)nc(NNC(=O)NC2CCCCC2)n1	-1%	9%	27µM*	-8%	-20%
CCN1C(=O)[C@H]2[C@@H](c3ccc(OC)cc3)N[C@]3(CCCN(Cc4ccc(C)cc4)C3=O)[C@H]2C1=O	.	.	-9%	.	.
CC(C)CO/N=C1/[C@H]2O[C@@H]2[C@@H](O)[C@H]2[C@H]1CCn1c(=O)n(Cc3cc4c(cc3Cl)OCO4)c(=O)n12	-7%[10 µM]	1%[13.5 µM]	.	8%	17%[10 µM]
NC(=O)CC[C@@H](N)C(=O)O	-14%	-1%	.	-8%	6%[10 µM]
COC(=O)[C@H]1CC2(CC=C(C)C)C(=O)[C@@](CC=C(C)C)(C(=O)C(C(=O)c3ccccc3)=C2OC)C1(C)C (tested in a mixture with another compound)	-13%	?	.	-1%	28%
COc1ccc(-c2nc3c(c4c2C[C@H](c2ccccc2)OC4)CN(S(=O)(=O)c2ccc(NC(C)=O)cc2)CC3)c(C)c1	.	0.45µM*	.	8%	.
COC(=O)CN1C(=O)C2(C(C#N)=C(N)Oc3c2c(C)nn3-c2ccccc2)c2ccccc21 (centres undefined)	?	0.14µM*	?	4%	?
CC(Sc1nnnn1C)C(=O)Nc1ccccc1-c1ccccc1 (centres undefined)	-4%	0%	-10%	10%	-4%
Cc1cnn(C(=S)NCc2ccc(Cl)cc2)c1	7.1µM*	?	?	5%	6.3µM*
COc1cccc(-c2nn[nH]n2)c1O	3%	-4%	-3%	50µM*	-7%
COc1cc(-c2nnc(NC(=O)c3ccc(S(=O)(=O)N4CCOCC4)cc3)o2)cc(OC)c1OC	?	-2%	.	-5%	?
COc1ccc(NCC(=O)Nc2ccc(Cl)cc2C)c(OC)c1	-9%	4.5µM*	-23%	-4%	2%
COc1ccc(C(=O)Nc2nc3ccc(S(C)(=O)=O)cc3s2)cc1	-2%	?	-12%	1%	14%

High-throughput results as filed in PubChem BioAssay.
